In PubChem BioAssay (NCATS):
Where “and” joins values, the source holds several entries; their conditions need not be identical. Equal entries are not always repeated. Inconclusive results are not listed. A call without a number means that no potency is given here. Calls of active or inactive are those of the source. Unless noted, the call rests on the fitted dose curve.

experiment: P-glycoprotein substrates identified in KB-8-5-11 adenocarcinoma cell line, qHTS therapeutic library screen (AID 1346987; active means well fitted inhibition curve with a large enough effect; further: nearly all actives have a fitted effect of over 65% in size); conditions: KB-8-5-11 (P-gp overexpressing) viability, CellTiter-Glo, 72 h; series mostly up to 44.5 µM
In short: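 P-gp-mediated resistance screen: KB-8-5-11 cells treated 72 h with compounds in dose-response. CellTiter-Glo viability.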
Potency means the concentration at half of the fitted maximal effect.

Compound	Potency
COc1cc2c(c(OC)c1OC)-c1ccc(OC)c(=O)cc1[C@@H](NC(C)=O)CC2	23.1 µM (active) and 132 nM (active)
CN(C)C(=O)C(CCN1CCC(O)(c2ccc(Cl)cc2)CC1)(c1ccccc1)c1ccccc1	18.7 µM (active)
COc1nc(C)nc(Cl)c1NC1=NCCN1	inactive
Cc1ccc(C(=O)Nc2ccc(S(=O)(=O)O)c3cc(S(=O)(=O)O)cc(S(=O)(=O)O)c23)cc1NC(=O)c1cccc(NC(=O)Nc2cccc(C(=O)Nc3cc(C(=O)Nc4ccc(S(=O)(=O)O)c5cc(S(=O)(=O)O)cc(S(=O)(=O)O)c45)ccc3C)c2)c1	inactive
OCCN1CCN(CCCN2c3ccccc3Sc3ccc(C(F)(F)F)cc32)CC1	16.6 µM (active) and 18.4 µM (active)
C[C@](N)(Cc1ccc(O)c(O)c1)C(=O)O	inactive
Cc1cn([C@H]2C[C@H](N=[N+]=[N-])[C@@H](CO)O2)c(=O)[nH]c1=O	inactive
NC(=O)OCC(COC(N)=O)c1ccccc1	inactive
NC(CO)C(=O)NNCc1ccc(O)c(O)c1O (centres undefined)	inactive
O=C(c1ccc(F)cc1)C1CCN(CCn2c(=O)[nH]c3ccccc3c2=O)CC1	inactive
Cc1cc(C(C)(C)C)c(O)c(C)c1CC1=NCCN1	inactive
COc1cc2nc(N(C)CCCNC(=O)C3CCCO3)nc(N)c2cc1OC (centres undefined)	inactive
CCCCc1oc2ccccc2c1C(=O)c1cc(I)c(OCCN(CC)CC)c(I)c1	inactive
COc1cc2nc(N3CCN(C(=O)c4ccco4)CC3)nc(N)c2cc1OC	inactive

experiment: Natriuretic polypeptide receptor (hNpr1) antagonism - Pilot counterscreen GloSensor control cell line (AID 1347045); conditions: HEK293 cGMP GloSensor cells, SNP-stimulated luminescence, 20 min; series mostly up to 38.3 µM
In short: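 This counterscreen uses HEK293 cells expressing the GIP/pGS-40F cGMP biosensor. Compound-treated cells are challenged with 50 uM sodium nitroprusside, and the luciferase signal is compared before and after stimulation.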

Compound	Potency
NCCS(=O)(=O)O	inactive
CNCCCC12CCC(c3ccccc31)c1ccccc12	inactive
CN(C)CCC=C1c2ccccc2C=Cc2ccccc21	inactive
Cn1c(=O)c2[nH]cnc2n(C)c1=O	inactive
COC(=O)Nc1nc2ccc(C(=O)c3cccs3)cc2[nH]1	inactive
O=C1c2c(O)ccc(O)c2C(=O)c2c(NCCNCCO)ccc(NCCNCCO)c21	10.4 µM (active)
Cc1cc(C(C)(C)C)cc(C)c1CC1=NCCN1	inactive
COc1ccccc1OCC(O)CN1CCN(CC(=O)Nc2c(C)cccc2C)CC1 (centres undefined)	inactive
NC12CC3CC(CC(C3)C1)C2	inactive
CCC1(C)CC(=O)NC1=O (centres undefined)	inactive
NC(=O)NO	inactive
NCCCCCC(=O)O	inactive
CCc1cccc2c3c([nH]c12)C(CC)(CC(=O)O)OCC3 (centres undefined)	inactive
CN1C(C(=O)Nc2ccccn2)=C(O)c2ccccc2S1(=O)=O	inactive
COc1cc2c(c(OC)c1OC)-c1ccc(OC)c(=O)cc1[C@@H](NC(C)=O)CC2	inactive
CN(C)C(=O)C(CCN1CCC(O)(c2ccc(Cl)cc2)CC1)(c1ccccc1)c1ccccc1	26.1 µM (active)
COc1nc(C)nc(Cl)c1NC1=NCCN1	inactive
Cc1ccc(C(=O)Nc2ccc(S(=O)(=O)O)c3cc(S(=O)(=O)O)cc(S(=O)(=O)O)c23)cc1NC(=O)c1cccc(NC(=O)Nc2cccc(C(=O)Nc3cc(C(=O)Nc4ccc(S(=O)(=O)O)c5cc(S(=O)(=O)O)cc(S(=O)(=O)O)c45)ccc3C)c2)c1	inactive
C[C@](N)(Cc1ccc(O)c(O)c1)C(=O)O	inactive
NC(=O)OCC(COC(N)=O)c1ccccc1	inactive
NC(CO)C(=O)NNCc1ccc(O)c(O)c1O (centres undefined)	inactive
O=C(c1ccc(F)cc1)C1CCN(CCn2c(=O)[nH]c3ccccc3c2=O)CC1	inactive
Cc1cc(C(C)(C)C)c(O)c(C)c1CC1=NCCN1	inactive
CCCCc1oc2ccccc2c1C(=O)c1cc(I)c(OCCN(CC)CC)c(I)c1	inactive
COc1cc2nc(N3CCN(C(=O)c4ccco4)CC3)nc(N)c2cc1OC	inactive
